Columns and labels:
[1] = molecular target: Serine/threonine-protein kinase pim-2 (Homo sapiens) (UniProt Q9P1W9); conditions: at 1 µM;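 further: each value is a mean of the inhibition measurements against the kinase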
[2] = molecular target: Serine/threonine-protein kinase pim-3 (Homo sapiens) (UniProt Q86V86); conditions: at 0.1 µM
[3] = molecular target: Serine/threonine-protein kinase pim-3 (Homo sapiens) (UniProt Q86V86); conditions: at 1 µM
[4] = molecular target: T1, MAP kinase-activated protein kinase 5 (Homo sapiens) (UniProt Q8IW41); conditions: at 0.1 µM
T1 sequence (whole entry): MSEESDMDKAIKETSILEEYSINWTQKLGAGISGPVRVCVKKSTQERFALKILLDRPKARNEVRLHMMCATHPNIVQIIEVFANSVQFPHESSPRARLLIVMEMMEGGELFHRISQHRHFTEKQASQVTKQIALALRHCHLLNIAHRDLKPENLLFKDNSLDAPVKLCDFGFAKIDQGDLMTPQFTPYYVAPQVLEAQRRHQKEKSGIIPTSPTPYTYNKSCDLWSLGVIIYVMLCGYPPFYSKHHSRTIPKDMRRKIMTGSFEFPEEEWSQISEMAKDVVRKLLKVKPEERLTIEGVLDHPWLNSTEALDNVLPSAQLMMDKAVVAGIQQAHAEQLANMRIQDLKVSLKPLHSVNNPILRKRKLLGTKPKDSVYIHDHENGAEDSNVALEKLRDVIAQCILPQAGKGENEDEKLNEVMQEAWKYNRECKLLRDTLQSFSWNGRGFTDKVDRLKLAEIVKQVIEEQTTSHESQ

[5] = molecular target: T1, MAP kinase-activated protein kinase 5 (Homo sapiens); conditions: at 1 µM
[6] = molecular target: Serine/threonine-protein kinase SIK1 (Homo sapiens) (UniProt P57059); conditions: at 0.1 µM
Serine/threonine-protein kinase SIK1 (Homo sapiens), sequence (P57059 whole entry): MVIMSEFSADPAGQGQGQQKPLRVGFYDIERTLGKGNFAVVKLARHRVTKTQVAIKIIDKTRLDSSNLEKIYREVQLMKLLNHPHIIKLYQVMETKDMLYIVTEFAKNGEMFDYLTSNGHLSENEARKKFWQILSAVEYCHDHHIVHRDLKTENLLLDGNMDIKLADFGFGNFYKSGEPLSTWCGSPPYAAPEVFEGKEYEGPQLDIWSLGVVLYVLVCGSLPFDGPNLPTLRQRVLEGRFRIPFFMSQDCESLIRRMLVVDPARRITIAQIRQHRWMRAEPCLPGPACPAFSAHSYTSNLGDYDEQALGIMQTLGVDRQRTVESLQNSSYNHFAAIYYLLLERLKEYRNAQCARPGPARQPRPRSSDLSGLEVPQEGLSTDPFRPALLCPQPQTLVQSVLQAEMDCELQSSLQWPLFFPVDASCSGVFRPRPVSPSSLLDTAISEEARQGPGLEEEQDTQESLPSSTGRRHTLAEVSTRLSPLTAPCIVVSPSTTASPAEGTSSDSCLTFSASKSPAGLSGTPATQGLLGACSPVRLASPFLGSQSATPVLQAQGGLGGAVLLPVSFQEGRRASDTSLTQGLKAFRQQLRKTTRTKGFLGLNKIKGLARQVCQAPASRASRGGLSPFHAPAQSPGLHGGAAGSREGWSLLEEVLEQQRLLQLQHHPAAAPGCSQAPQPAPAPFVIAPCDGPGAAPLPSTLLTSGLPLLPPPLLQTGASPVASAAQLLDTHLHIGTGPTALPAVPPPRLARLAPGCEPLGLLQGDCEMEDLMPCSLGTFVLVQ

[7] = molecular target: Serine/threonine-protein kinase SIK1 (Homo sapiens) (UniProt P57059); conditions: at 1 µM
[8] = molecular target: Serine/threonine-protein kinase SIK2 (Homo sapiens) (UniProt Q9H0K1); conditions: at 0.1 µM
Serine/threonine-protein kinase SIK2 (Homo sapiens), sequence (Q9H0K1 whole entry, looked up): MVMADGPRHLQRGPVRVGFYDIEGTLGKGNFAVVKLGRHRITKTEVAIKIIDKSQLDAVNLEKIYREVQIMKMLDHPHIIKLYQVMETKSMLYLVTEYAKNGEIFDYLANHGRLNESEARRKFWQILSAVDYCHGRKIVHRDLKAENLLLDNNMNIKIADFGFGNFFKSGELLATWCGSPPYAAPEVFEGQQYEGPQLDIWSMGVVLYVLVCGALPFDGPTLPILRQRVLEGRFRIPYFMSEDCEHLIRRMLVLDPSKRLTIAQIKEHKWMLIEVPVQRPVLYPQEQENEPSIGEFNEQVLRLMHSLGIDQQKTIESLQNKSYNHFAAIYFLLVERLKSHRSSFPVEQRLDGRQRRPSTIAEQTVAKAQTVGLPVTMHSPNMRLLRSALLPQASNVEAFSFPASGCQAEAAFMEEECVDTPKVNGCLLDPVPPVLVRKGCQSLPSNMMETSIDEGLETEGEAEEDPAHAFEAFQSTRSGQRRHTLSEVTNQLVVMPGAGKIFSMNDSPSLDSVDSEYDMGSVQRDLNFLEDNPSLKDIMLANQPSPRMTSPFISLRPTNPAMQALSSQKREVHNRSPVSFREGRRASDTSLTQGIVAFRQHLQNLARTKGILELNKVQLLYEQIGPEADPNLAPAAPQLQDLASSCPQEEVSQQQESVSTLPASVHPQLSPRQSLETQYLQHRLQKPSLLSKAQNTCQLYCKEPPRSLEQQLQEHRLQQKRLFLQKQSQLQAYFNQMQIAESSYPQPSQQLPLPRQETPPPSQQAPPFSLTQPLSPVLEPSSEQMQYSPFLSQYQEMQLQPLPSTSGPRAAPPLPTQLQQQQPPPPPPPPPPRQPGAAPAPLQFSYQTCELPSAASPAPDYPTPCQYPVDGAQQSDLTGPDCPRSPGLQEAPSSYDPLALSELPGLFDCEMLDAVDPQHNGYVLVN

[9] = molecular target: Serine/threonine-protein kinase SIK2 (Homo sapiens) (UniProt Q9H0K1); conditions: at 1 µM
[10] = molecular target: T2, Serine/threonine-protein kinase TBK1 (Homo sapiens) (UniProt Q9UHD2); conditions: at 0.1 µM
T2 sequence (whole entry): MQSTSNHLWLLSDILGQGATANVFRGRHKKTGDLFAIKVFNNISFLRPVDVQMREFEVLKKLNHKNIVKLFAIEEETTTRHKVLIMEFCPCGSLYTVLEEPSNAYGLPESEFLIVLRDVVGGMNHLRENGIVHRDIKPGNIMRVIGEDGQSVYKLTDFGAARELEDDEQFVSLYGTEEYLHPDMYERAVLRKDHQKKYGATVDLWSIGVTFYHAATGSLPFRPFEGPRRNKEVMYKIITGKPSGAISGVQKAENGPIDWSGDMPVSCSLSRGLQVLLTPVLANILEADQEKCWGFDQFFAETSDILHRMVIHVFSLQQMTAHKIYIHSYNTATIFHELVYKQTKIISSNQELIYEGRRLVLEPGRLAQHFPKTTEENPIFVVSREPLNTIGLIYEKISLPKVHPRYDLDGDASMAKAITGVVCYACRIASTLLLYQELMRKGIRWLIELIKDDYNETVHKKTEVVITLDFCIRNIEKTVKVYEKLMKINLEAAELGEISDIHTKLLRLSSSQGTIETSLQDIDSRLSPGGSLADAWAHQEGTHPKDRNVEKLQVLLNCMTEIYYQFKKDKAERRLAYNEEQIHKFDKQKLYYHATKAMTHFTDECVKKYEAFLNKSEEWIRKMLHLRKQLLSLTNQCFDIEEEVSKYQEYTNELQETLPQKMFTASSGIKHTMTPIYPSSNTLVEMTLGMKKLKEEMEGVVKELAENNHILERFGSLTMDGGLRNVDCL

[11] = molecular target: T2, Serine/threonine-protein kinase TBK1 (Homo sapiens); conditions: at 1 µM
[12] = molecular target: T3, Testis-specific serine/threonine-protein kinase 1 (Homo sapiens) (UniProt Q9BXA7); conditions: at 0.1 µM
T3 sequence (whole entry): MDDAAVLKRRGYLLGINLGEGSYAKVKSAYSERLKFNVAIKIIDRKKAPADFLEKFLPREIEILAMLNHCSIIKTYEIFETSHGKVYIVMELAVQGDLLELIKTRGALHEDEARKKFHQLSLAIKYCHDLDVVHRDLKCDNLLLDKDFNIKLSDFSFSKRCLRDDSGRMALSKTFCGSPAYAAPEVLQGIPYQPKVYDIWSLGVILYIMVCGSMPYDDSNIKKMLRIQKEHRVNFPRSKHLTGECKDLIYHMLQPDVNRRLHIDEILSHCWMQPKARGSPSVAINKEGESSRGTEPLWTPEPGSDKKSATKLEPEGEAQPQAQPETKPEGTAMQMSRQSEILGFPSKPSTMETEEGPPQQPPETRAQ

[13] = molecular target: T3, Testis-specific serine/threonine-protein kinase 1 (Homo sapiens); conditions: at 1 µM
[14] = molecular target: T4, Testis-specific serine/threonine-protein kinase 2 (Homo sapiens) (UniProt Q96PF2); conditions: at 0.1 µM
T4 sequence (whole entry): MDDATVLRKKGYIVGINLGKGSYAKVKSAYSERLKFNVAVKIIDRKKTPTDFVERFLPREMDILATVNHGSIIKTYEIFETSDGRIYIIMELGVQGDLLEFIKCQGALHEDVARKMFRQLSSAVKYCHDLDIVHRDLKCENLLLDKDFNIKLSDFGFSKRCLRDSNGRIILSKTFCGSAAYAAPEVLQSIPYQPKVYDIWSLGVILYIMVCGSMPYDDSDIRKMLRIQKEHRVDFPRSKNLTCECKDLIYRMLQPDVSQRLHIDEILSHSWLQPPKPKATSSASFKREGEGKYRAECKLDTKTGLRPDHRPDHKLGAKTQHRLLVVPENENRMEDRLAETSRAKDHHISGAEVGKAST

[15] = molecular target: T4, Testis-specific serine/threonine-protein kinase 2 (Homo sapiens); conditions: at 1 µM
[16] = molecular target: Casein kinase I isoform alpha (Homo sapiens) (UniProt P48729); conditions: at 0.1 µM
Casein kinase I isoform alpha (Homo sapiens), sequence (P48729 2-337 limits assumed): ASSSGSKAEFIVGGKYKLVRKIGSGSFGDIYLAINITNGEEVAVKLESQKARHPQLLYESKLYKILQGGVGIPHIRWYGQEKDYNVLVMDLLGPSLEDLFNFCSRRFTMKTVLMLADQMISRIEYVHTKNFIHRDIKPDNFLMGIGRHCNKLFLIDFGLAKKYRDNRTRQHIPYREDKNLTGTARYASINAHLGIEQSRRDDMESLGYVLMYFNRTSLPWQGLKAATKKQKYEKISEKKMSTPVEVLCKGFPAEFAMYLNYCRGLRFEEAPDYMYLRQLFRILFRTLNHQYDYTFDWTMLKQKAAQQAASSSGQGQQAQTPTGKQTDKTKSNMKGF

[17] = molecular target: Casein kinase I isoform alpha (Homo sapiens) (UniProt P48729); conditions: at 1 µM
[18] = molecular target: Casein kinase I isoform gamma-1 (Homo sapiens) (UniProt Q9HCP0); conditions: at 0.1 µM
Casein kinase I isoform gamma-1 (Homo sapiens), sequence (Q9HCP0 whole entry, looked up, canonical isoform): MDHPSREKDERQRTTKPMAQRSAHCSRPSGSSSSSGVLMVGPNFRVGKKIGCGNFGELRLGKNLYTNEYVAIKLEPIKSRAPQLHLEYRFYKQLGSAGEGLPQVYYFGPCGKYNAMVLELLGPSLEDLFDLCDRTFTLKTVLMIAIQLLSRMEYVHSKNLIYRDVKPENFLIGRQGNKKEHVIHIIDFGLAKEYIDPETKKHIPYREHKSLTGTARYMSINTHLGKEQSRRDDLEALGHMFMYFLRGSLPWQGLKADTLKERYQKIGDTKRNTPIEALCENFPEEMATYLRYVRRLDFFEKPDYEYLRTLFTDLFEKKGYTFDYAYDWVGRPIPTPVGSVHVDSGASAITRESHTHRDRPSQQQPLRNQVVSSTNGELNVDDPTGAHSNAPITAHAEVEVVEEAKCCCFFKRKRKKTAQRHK

[19] = molecular target: Casein kinase I isoform gamma-1 (Homo sapiens) (UniProt Q9HCP0); conditions: at 1 µM
[20] = molecular target: Casein kinase I isoform gamma-2 (Homo sapiens) (UniProt P78368); conditions: at 0.1 µM;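 further: values are mean inhibition figures reported as part of the GSK PKIS dataset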
Casein kinase I isoform gamma-2 (Homo sapiens), sequence (P78368 whole entry, looked up, canonical isoform): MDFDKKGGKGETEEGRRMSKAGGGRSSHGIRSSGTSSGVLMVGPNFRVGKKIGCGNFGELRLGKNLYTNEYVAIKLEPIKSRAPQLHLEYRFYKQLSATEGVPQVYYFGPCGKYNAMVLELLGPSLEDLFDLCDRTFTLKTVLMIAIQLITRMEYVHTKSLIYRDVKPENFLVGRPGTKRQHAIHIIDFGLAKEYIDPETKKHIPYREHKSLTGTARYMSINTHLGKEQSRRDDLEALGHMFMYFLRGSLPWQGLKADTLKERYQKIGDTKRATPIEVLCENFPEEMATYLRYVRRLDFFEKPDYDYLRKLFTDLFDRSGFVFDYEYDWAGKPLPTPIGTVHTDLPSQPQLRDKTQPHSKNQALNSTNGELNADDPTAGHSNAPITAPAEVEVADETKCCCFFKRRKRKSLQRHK

Serine/threonine-protein kinase pim-2 (Homo sapiens), sequence (Q9P1W9 whole entry, looked up): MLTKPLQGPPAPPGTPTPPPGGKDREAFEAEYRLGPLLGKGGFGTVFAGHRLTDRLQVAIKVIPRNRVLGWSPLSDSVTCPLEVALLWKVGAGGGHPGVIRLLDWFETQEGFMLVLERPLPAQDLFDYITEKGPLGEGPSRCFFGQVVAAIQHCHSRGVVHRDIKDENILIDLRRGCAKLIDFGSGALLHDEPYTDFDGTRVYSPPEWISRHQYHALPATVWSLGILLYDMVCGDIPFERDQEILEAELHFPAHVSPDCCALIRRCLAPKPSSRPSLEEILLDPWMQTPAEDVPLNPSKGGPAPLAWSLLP

Structure (SMILES)	inhibition [1] [%]	inhibition [2] [%]	inhibition [3] [%]	inhibition [4] [%]	inhibition [5] [%]	inhibition [6] [%]	inhibition [7] [%]	inhibition [8] [%]	inhibition [9] [%]	inhibition [10] [%]	inhibition [11] [%]	inhibition [12] [%]	inhibition [13] [%]	inhibition [14] [%]	inhibition [15] [%]	inhibition [16] [%]	inhibition [17] [%]	inhibition [18] [%]	inhibition [19] [%]	inhibition [20] [%]
c1ccc(Cc2nc3ccc(Nc4ncnc5ccccc45)cc3[nH]2)cc1	0.02	0.69	3.67	1.42	1.52	3.13	5.43	2.47	7.91	3.57	5.54	0.97	2.75	-0.59	4.11	8.25	7.49	2.6	6.23	2.94
CCS(=O)(=O)c1ccc(OC)c(Nc2ncc(-c3cccc(OC)c3)o2)c1	0.96	-0.8	-0.55	0.94	-0.22	6.26	28.6	8.33	31.2	0.69	9.22	1.15	-0.25	1.31	-3.49	1.44	6.31	2.59	6.2	1.91
Nc1nccc(C#Cc2cncnc2Nc2ccc(OCc3cccc(F)c3)c(Cl)c2)n1	1.29	-0.87	-1.09	0.74	-0.01	5.03	6.42	5.11	8.28	4.36	9.39	2.97	1.86	1.69	-1.18	4.12	5.01	3.44	4.16	2.25
O=C(Nc1ccc(Oc2ccc3[nH]c(NC(=O)c4ccco4)nc3c2)cc1)Nc1cc(C(F)(F)F)ccc1F	-3.75	0.09	0.78	-0.29	-0.75	4.18	4.41	-4.88	0.5	0.65	0.97	0.73	0.2	0.45	-0.72	0.72	1.23	-3.78	-2.12	-4.05
Cc1ccc(NC(=O)CC2CC2)cc1-c1ccc(C(=O)NCC2CC2)cc1	0.37	0.23	1.25	1.21	1.26	3.64	9.75	5.46	4.87	2.81	5.71	3.65	2.94	2.59	1.29	7.12	3.9	1.42	2.32	2.95
CC(C)c1ccc2c(c1)NC(=O)/C2=N/Nc1ccc(S(N)(=O)=O)cc1	1.32	2.03	3.02	0.46	0.35	1.04	7.02	2.29	2.16	-1	-0.26	-0.2	1.24	0.12	0.46	0.06	0.18	0.11	0.56	0.63
CCCN1CCCC(c2ccc(Nc3nc(Nc4cc(F)ccc4C(N)=O)c4cc[nH]c4n3)c(OC)c2)C1 (stereo not given)	7.35	4.99	40.8	5.81	33.2	6.07	10.2	2.41	11	4.22	11.5	81	92.6	62.5	86	44.3	78.5	36.1	78	29.6
ON=C1CCc2cc(-c3nc(C4CCNCC4)[nH]c3-c3ccncc3)ccc21	2.02	-0.74	-1.33	-0.32	-1.28	-0.24	0.92	-6.05	3.25	0.4	1.68	0.96	0.73	-0.31	-0.97	-0.25	8.55	0.25	1.66	1.32
[O-][S+]1CCN(Cc2ccc(-c3ccc4ncnc(Nc5ccc(OCc6ccccc6)c(Cl)c5)c4c3)o2)CC1	0.25	0.7	1.32	0.67	0.37	0.43	7.59	1.44	5.75	0.91	2.35	2.58	2.95	1.24	1.08	1.88	2.94	1.25	2.34	0.8
NS(=O)(=O)c1cccc(Nc2cc(-c3ccc(F)cc3)n[nH]2)c1	1.85	2.44	5.79	1.15	2.81	7.9	33.8	11.7	37.9	2.64	15.2	4.49	6.59	3.05	2.38	-3.61	3.36	2.11	3.54	1.72
CCn1c(-c2nonc2N)nc2ccc(F)cc21	0.34	-0.77	4.99	2.78	4.45	4.96	8.41	7.14	12.5	5.18	4.44	5.02	7.33	2.94	4.64	3.7	4.99	4.91	5.86	5.17
N#Cc1cccc(Nc2nccc(-c3cnn4ncccc34)n2)c1	7.85	4.41	34	1.48	4.15	8.01	15.1	4.44	11.9	1.58	22.1	6.69	10.6	2.43	2.95	28.9	69.8	5.75	28.2	6.38
COc1ccc(-c2nn3ncccc3c2-c2ccnc(Nc3cccc(C(F)(F)F)c3)n2)cc1	0.24	-0.01	0.75	1.02	1.07	7.99	2.26	4.76	8.4	0.76	1.7	0.61	1.94	1.17	0.38	0.44	2.43	2.67	2.71	2.72

Reference: ChEMBL document CHEMBL1961873, “Compounds: GSK PKIS; Assays: Nanosyn kinase panel” (2012)
